# Where “and” joins values, the source holds several entries; their conditions need not be identical. Equal values may be shown once.
# Target: C-X-C chemokine receptor type 6 (Homo sapiens) (UniProt O00574)
# Assay: apelin receptor (APJ) antagonists, SAR follow-up, counter-screen for CXCR6 antagonist project, cell-based, beta-arrestin, DiscoveRx, panel, CHO-K1 (AID 651598)
# Details: CHO-K1 PathHunter beta-arrestin luminescence, antagonist mode; run 4, at 80 µM (top of the series)
# Sequence of C-X-C chemokine receptor type 6 (Homo sapiens) (O00574 whole entry, looked up): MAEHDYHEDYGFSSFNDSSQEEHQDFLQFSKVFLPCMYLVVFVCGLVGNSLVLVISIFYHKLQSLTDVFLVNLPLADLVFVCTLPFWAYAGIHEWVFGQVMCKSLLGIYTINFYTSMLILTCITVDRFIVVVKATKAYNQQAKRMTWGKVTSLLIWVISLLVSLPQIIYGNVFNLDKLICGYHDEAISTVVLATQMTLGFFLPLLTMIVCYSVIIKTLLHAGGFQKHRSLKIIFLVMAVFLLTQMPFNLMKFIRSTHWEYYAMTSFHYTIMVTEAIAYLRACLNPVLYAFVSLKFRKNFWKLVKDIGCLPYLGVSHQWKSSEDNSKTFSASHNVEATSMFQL
row,Compound,inhibition
1,COc1cc(C(=O)NC2CC3CCCC(C2)N3CC(=O)Nc2ccccc2)cc(OC)c1OC (stereo not drawn),88.8% and 51.2% and 29%
2,COc1cc(C(=O)NC2CCN(CC(=O)Nc3ccccc3)CC2)cc(OC)c1OC,29.6%
3,COc1cc(C(=O)NC2CC3CCC(C2)N3CC(=O)Nc2ccccc2)cc(OC)c1OC (stereo not drawn),45.8% and 2.45%
